# Assay outcomes deposited in PubChem by several laboratories.
# HIF activator – HIF pathway transcriptional activation. U2OS HRE-luciferase reporter, luminescence; normalized: DMSO 0%, desferrioxamine 100%. activation, % at 7.5 µM (by protocol). 300,000 compounds, 0.32% hits;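 active = mean activation of at least 10% of the iron chelator positive control signal, with at least half of replicates also reaching 10%; inconclusive = mean and replicate majority disagree about reaching 10%; inactive = mean and most replicates under 10%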
# PolyA inh – blocks polyadenylation in yeast reporter cells. S. cerevisiae SKY197-pL101 polyadenylation reporter, beta-gal luminescence; efflux-impaired pdr1/pdr3 knockout yeast; score 100 = 6 SD above DMSO. activity score, % at 12 µM. 300,000 compounds, 0.02% hits. AID 1875;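 active = lowest replicate activity score at least 50, where 100 means six control SD above control mean; inconclusive = lowest score under 50 but half or more replicates reach 50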;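 note: yeast exposed to compound for 9 h at 30 °C; higher score means more reporter readthrough which indicates perturbed polyadenylation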
# Platelet DG rel – modulates dense granule release in human platelets; 300,000 compounds, 0.22% hits; AID 1663; human platelet-rich plasma, SFLLRN dense granule ATP release, luminescence; inhibition, %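 (compounds screened at 7.5 µM in platelet-rich plasma)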;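 active = mean replicate score, as percent of positive control, at or above 50; inconclusive = mean below 50 but at least one replicate at or above 50; inactive = mean and every replicate below 50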
# pCIP destab – compounds decreasing mouse p/CIP protein stability. F442A p/CIP-EGFP cells, EGFP fluorescence, 16 h. decrease of EGFP signal, % at 10 µM. 290,000 compounds, 0.01% hits;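 active = EGFP signal decrease of at least 30% at 10 µM or well 3 SD below plate mean, unless failing retest; inactive = the rest, including hits failing retest or dose response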
# AHR activator – activators of human aryl hydrocarbon receptor; P35869; AHR-responsive luciferase reporter cells, luminescence; activation, % at 5 µM; 320,000 compounds, 2.5% hits; in the data active = activation above about 47%;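 note: 0% = vehicle wells and 100% = reference agonist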
# AHR act confirm – confirmation of human aryl hydrocarbon receptor activators | human cells, AHR-responsive luciferase reporter, luminescence | shares compounds with AHR activator | activation, % at 9 µM | 2,300 compounds, 87% hits | AID 2845; in the data active = activation above about 49%;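 note: HepG2 hepatoma cells carrying a DRE-driven firefly luciferase reporter; 0% = vehicle wells and 100% = reference agonist wells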
# PXR counter – activates human PXR in AHR activator counter-screen; AID 434939; 2,300 compounds, 88% hits; cell-based PXR reporter, luciferase luminescence; shares compounds with AHR activator; activation, % at 11.6 µM; in the data active = activation above about 11%;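 note: human hepatoma DPX-2 cells expressing full-length human PXR; 0% = DMSO and 100% = reference agonist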
# Target sequence (O75469 whole entry, looked up): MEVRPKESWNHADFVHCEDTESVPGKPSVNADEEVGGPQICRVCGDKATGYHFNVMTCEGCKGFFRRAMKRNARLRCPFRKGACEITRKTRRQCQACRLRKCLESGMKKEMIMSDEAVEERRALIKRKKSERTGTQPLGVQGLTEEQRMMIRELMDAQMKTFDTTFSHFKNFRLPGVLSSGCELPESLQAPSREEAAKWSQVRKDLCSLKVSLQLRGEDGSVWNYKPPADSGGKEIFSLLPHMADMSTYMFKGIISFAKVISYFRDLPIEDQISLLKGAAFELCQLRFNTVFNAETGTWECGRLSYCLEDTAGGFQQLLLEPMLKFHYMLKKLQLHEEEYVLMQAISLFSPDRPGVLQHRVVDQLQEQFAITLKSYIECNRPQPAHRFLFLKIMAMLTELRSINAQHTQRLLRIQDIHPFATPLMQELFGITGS
# The depositor's hits bear a star; ? = inconclusive; . = no result shown. Most compounds without a hit are left out; they make up all but 2.8% or so of the library.
SMILES,HIF activator,PolyA inh,Platelet DG rel,pCIP destab,AHR activator,AHR act confirm,PXR counter
CCOc1cc(N2CCOCC2)c(OCC)cc1NC(=S)NCCCOC,-1,13,-19,-2,0,.,.
NNc1nc2c(-c3ccc(F)cc3)nnn2c2ccccc12,4,-6,24,-12,102*,128*,35*
Cc1nc(-c2ccccc2)nc2n[nH]c(N)c12,2,10,-9,.,112*,138*,9
CC(C)(C)C(=O)CSc1nc2ncc(Br)cc2[nH]1,0,-7,-29,0,84*,57*,125*
NCCSc1c(-c2ccccc2)[nH]c2ccccc12,-1,8,-1,-10,12,.,.
O=C(CSc1nc2ncc(Br)cc2[nH]1)c1cccc([N+](=O)[O-])c1,0,3,0,5,92*,67*,98*
C=CCc1cc(C)ccc1OCCOCCn1ccnc1,0,-5,2,-5,55*,.,.
CCCOc1ccccc1-c1nc2c([nH]1)c(=O)[nH]c(=O)n2C,0,7,-10,-3,137*,79*,34*
Cc1cc(C)c(S(=O)(=O)c2cccc(Br)c2C)c(=O)[nH]1,1,-5,.,-6,4,.,.
O=c1n(-c2ccccc2)c(=O)n(Cc2ccccn2)n1Cc1ccccn1,0,0,1,-10,0,.,.
O=C(Nc1ccc(C(=O)OC2CCCCC2)cc1)c1ccncc1,-2,0,21,-11,1,.,.
COc1cc(Cl)ccc1OCc1cc(C(=O)NCc2cc(C(C)C)no2)no1,4,12,-5,-11,115*,105*,45*
O=C(/C=C/Nc1ccc(F)cc1F)c1ccc(Br)cc1,3,-8,-3,.,90*,90*,12*
Cc1cc(N2CCN(c3ccccc3F)CC2)nc2cc(O)ccc12,0,1,.,-8,17,.,.
Cn1c(=O)n(CCc2ccccc2)c2ccccc21,0,-6,3,5,125*,111*,40*
CC1=NN(C(N)=S)C(=O)C1N=Nc1ccc(S(N)(=O)=O)cc1 (stereo unspecified),1,-6,-1,4,0,.,.
COc1c(OC(C)=O)ccc(/C=N\NC(=O)c2ccc(Br)cc2)c1[N+](=O)[O-],0,-3,-3,-9,2,.,.
Cc1noc(NS(=O)(=O)c2ccc(NC(=O)C(F)(F)C(F)(F)C(F)(F)F)cc2)c1C,.,-8,.,.,1,.,.
Cc1cc(C)cc(Nc2nc3ccccc3c(=O)[nH]2)c1,0,-6,0,3,77*,.,.
O=C(NCc1ccccc1Cl)c1ccc2nc[nH]c2c1,0,4,0,0,0,.,.
O=[N+]([O-])c1ccc2ncnc(Nc3ccc4c(c3)OCCO4)c2c1,1,-5,-11,-7,43,.,.
O=C(Nc1c2c(nn1-c1ccccc1)CS(=O)C2)c1ccco1 (stereo unspecified),0,-5,-17,-7,9,.,.
Clc1cccc(-c2ccc(CNCc3ccccn3)o2)c1,2,-3,2,-4,121*,87*,24*
Cc1nc(NC(=O)c2ccco2)sc1-c1csc(Nc2ccc(Cl)cc2Cl)n1,0,-2,-5,-16,88*,75*,26*
Cc1cc(NC(=O)CSc2nnc(N)s2)c([N+](=O)[O-])cc1C,0,.,3,-1,0,.,.
SMILES,HIF activator,PolyA inh,Platelet DG rel,pCIP destab,AHR activator,AHR act confirm,PXR counter
CCCNC(=O)c1ccc(COc2ccc(CCC)cc2OC)o1,-10,-3,7,-2,80*,80*,41*
Cn1c(CNc2ccc(Cl)cc2)nc2ccccc21,3,-5,3,4,87*,139*,36*
O=[N+]([O-])c1cccc2nc(-c3ccccc3)c(-c3ccccc3)nc12,0,-9,0,-12,2,.,.
O=c1c2ccccc2nc(SCc2nc3ccccc3s2)n1CCCO,4,18,-35,-12,89*,107*,52*
CCN(C(=O)CN1CCN(S(=O)(=O)c2cc(Cl)ccc2Cl)CC1)c1c(N)n(Cc2ccccc2)c(=O)[nH]c1=O,0,-2,-15,-3,-1,.,.
CCCNC(=O)C(Cc1ccc(C(F)(F)P(=O)(OCC)OCC)cc1)NC(=O)c1ccc(C#N)cc1 (stereo unspecified),.,.,.,.,0,.,.
Cc1cc(C(F)(F)F)n2nc(-c3sccc3-n3cccc3)cc2n1,0,-2,-6,9,103*,113*,44*
CCCCN(C(=O)CNC(=O)c1ccco1)C(C(=O)NC1CCCCC1)c1cccnc1 (stereo unspecified),0,3,0,-10,0,.,.
COc1ccc(C(=O)NC(=S)Nc2ccc3[nH]c(=O)[nH]c3c2)c(OC)c1,1,-22,10,-14,8,.,.
COc1cc(/C=N/Nc2nc(Nc3ccccc3)nc(-n3nc(C)cc3C)n2)cc(OC)c1OC,0,7,17,3,80*,68*,26*
CCOc1ccc(C(=O)NCCC(=O)NCCCC(=O)O)cc1,1,5,-20,-3,-2,.,.
COc1cc(/C=N/Nc2nc(Nc3ccc(C)cc3)nc(-n3nc(C)cc3C)n2)cc(OC)c1OC,-1,7,-1,-13,33,.,.
COCCN(CC(=O)Nc1cccc(C)c1C)C(=O)CN1C(=O)NC2(CCCCC2)C1=O,.,.,.,.,-1,.,.
CCCNC(=O)c1ccc2c(=O)n(Cc3ccco3)c(=S)[nH]c2c1,0,-19,-2,-18,88*,70*,34*
O=C(Nc1nc2ccccc2s1)c1ccc(Cl)s1,.,2,4,-3,82*,50*,12*
CC(C)NC(=O)CSc1ccccc1C(=O)NNC(=O)Cn1ccc(C(F)(F)F)n1,-1,-17,6,.,3,.,.
COc1cc(C(=O)N/N=c2/sc3ccccc3n2C)cc(OC)c1OC,0,10,-11,5,171*,82*,56*
O=C1c2cccc3cccc(c23)C(=O)N1CCN1CCN(CC(O)COc2ccccc2)CC1 (stereo unspecified),0,22,12,5,87*,59*,16*
COc1ccc(CCNC(=O)CSc2nnc3ccccn23)cc1,0,-3,5,-7,1,.,.
